Source: PubChem
The list is not random: actives were taken first. Their share in the collection is about 7.5%.
VACV Venus inh = vaccinia inhibition (Venus reporter); Potency, µM (series often up to 36.5 µM), for inactives: at the highest dose activity change, negative = inhibition, actives largely listed as inhibitors; Vaccinia virus Venus reporter expression, fluorescence; 0.46% of 330,000 active; AID 720580; calls by dose curve; tested in A549 cells; further: potency means the concentration at half of the fitted maximal effect; nearly all actives have a fitted effect of over 30% in size
Vaccinia mCherry = vaccinia inhibition (mCherry reporter); AID 720579; Vaccinia virus mCherry reporter infection, fluorescence; 0.63% of 310,000 active; Potency, µM (highest dose often 36.5 µM), for inactives: top-dose activity change, negative = inhibition, hits mostly inhibitors; calls by dose curve; tested in A549 cells; further: potency means the concentration at half of the fitted maximal effect; nearly all actives have a fitted effect of over 35% in size
HCMV inh = blocks human cytomegalovirus replication. 4.5% of 410,000 active. AID 1259415. HFF cells, HCMV-luciferase reporter, 72 h; active compounds read low. activity change, negative = inhibition, % at 57.5 µM; in the data active means activity change below about -60%; inconclusive means no clear call, values can overlap the other calls; inactive means above about -39%
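Two-dose cell screen: HFF monolayers treated with compounds and infected with luciferase-expressing HCMV at 1 PFU/cell, 72 h at 37C, then lysed for luciferase measurement.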
FBPA Giardia inh = Giardia lamblia aldolase inhibition | Potency, µM (doses to about 59.6 µM), inactives show at the highest dose activity, negative = inhibition, most hits filed as inhibitors | AID 2451 | 0.71% of 290,000 active | A8B2U2 | purified Giardia FBPA; further: potency means the concentration at half of the fitted maximal effect; nearly all actives have a fitted effect of over 55% in size
Target sequence (A8B2U2 whole entry, looked up): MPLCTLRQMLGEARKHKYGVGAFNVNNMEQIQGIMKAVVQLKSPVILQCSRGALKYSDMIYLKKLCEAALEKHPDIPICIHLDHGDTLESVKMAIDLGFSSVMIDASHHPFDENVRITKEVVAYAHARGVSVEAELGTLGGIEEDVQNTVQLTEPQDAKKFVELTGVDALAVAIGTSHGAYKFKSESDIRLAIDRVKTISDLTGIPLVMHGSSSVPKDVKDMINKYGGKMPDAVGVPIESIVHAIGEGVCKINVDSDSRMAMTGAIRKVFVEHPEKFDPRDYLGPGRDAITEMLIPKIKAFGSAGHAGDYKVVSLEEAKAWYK
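Giardia FBPA (40 nM reagent) was preincubated 10 min at RT with compound (up to 57.5 uM final), then substrate plus GAPDH/TPI/NAD/arsenate coupling system with diaphorase/resazurin was added; resorufin fluorescence (525/598 nm) was read after 20 min.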
HCV inh = blocks hepatitis C virus | Huh7.5.1 HCVcc-Cre infection, luciferase reporter, 44 h | Potency, µM (titrated, usually from 41.8 µM), for the others: at the top dose activity change, negative = inhibition, most hits filed as inhibitors | 3.4% of 340,000 active; further: potency means the concentration at half of the fitted maximal effect
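Compounds are dispensed onto cells plated 4 h earlier at 1,000 per well, with HCVcc-Cre virus (about 0.5 moi) added next. Following 44 h of culture, luminescent signal is measured for 15 sec after 15 min with substrate at room temperature.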
FMDV antiviral = antivirals against foot and mouth disease virus; FMDV antiviral cell-based qHTS; Potency, µM (titrated, usually from 57.9 µM), for inactives: at the highest dose activity change, negative = inhibition, actives largely listed as inhibitors; 1.2% of 410,000 active; calls by dose curve; tested in HEK293T cells; further: read-out not given here; potency means the concentration at half of the fitted maximal effect; nearly all actives have a fitted effect of over 45% in size
* = called active by the depositor; i = inactive; u = inconclusive; x = no result shown; ! = not confirmed by another sample; [ ] = remark or other dose. Unless noted, the call rests on the fitted dose curve; in most records, active means well fitted curve in the direction sought with a large enough effect; inconclusive means small, poorly fitted or top-dose-only effect, or another doubt; inactive means no such curve, though single readings can be large; an effect the other way counts as inactive or inconclusive. On the % scale 0 is the no-effect control and ±100 the full control effect.

SMILES	VACV Venus inh	Vaccinia mCherry	HCMV inh	FBPA Giardia inh	HCV inh	FMDV antiviral
O=C(Nc1nc(-c2ccc(S(=O)(=O)N3CCCC3)cc2)cs1)C1COc2ccccc2O1 (stereo not drawn)	u	x	u	1%	2.2µM*	u
CCOC(=O)Cc1csc(NC(=S)NC(=O)c2ccccc2Br)n1	-9%	-21%	-11	7%	-2%	-16%
C/C=C/C=[N+](\[O-])C(C)/C(=N/O)c1ccc(F)cc1 (stereo not drawn)	x	x	-75*	1%	13%	5%
C=C(C)CNC(=S)N/N=C1\CCCCc2ccccc21	-8%	-12%	-61*	11%	-26%	-18%
Cn1cccc1C(=O)N1CCC2(CCCN(C(=O)Nc3ccccc3)C2)CC1	x	x	x	2%	x	5%
CCCN(CCC)C(=O)Cn1c(SCc2cccc(C(F)(F)F)c2)nc2cccnc21	-7%	-11%	-25	x	x	-24%
O=C(COC(=O)Cc1c[nH]c2ccccc12)Nc1ccccc1	-5%	-14%	17	-5%	1%	0%
CN(C)c1ccc(/C=C/c2ccnc3ccc(F)cc23)cc1	-42%	-39%	x	x	x	x
CC1(C)Oc2cc(N)c([N+](=O)[O-])cc2O1	-15%	x	-6	0%	2%	-12%
O=C(NCCO)c1cccc2c1C(=O)c1ccccc1-2	-5%	i	-30	0%	17%	-12%
CCCCNC(=O)C1(C)CCN1C(=O)c1cccc2c1OCCO2 (stereo not drawn)	-19%	19%	-24	x	x	5%
Cc1occc1C(=O)NNC(=O)c1ccc(S(=O)(=O)N(C)C)cc1	-1%	-14%	u	x	-11%	8%
Clc1cc(-c2ccccc2)nc(-c2ccccc2)n1	-9%	i	-16	x	u	-10%
COc1ccc(N2CCC[C@@H]2/C=C/C(=O)OC(C)(C)C)cc1	x	x	24	x	x	x
Cc1cccc(Cl)c1NC(=O)NCCCN1CCCCC1C (stereo not drawn)	-4%	27%	-3	x	x	-6%
Cc1onc(-c2ccccc2)c1C(=O)N/N=C/C(Br)=C/c1ccccc1	-15%	u	-70*	11%	u	-9%
O=c1c2ccccc2nc(/C=C/c2ccc(Br)cc2)n1CCCO	x	x	-71*	15%	u	0%
Cc1cccc(Nc2ncnc(N)c2[N+](=O)[O-])n1	1%	-18%	-79*	-1%	11%	-13%
COc1ccc(N2CCN(C(=O)CN(C3CCCCC3)S(C)(=O)=O)CC2)cc1	-4%	1%	u	2%	15%	-13%
COC(=O)c1cc(=O)nc(NN=Cc2ccccc2)s1	x	x	18	x	x	x
CC(=O)c1ccc2c3c(cc(C)c2c1)CCCC3	-6%	-25%	-66*	x	11µM*	24%
Cc1cn([C@@H](CCCCNC(=O)OC(C)(C)C)C(=O)NCCCCCCCCCCC(=O)N2CCN(C(=O)OC(C)(C)C)CC2)nn1	u	-11%	x	x	u	11µM*
CN(C(=O)c1cccc(NC(=O)C2CCN(C(=O)OC(C)(C)C)CC2)c1)C1CCCCC1	-22%	-4%	-9	x	10µM*	u
COc1ccc(NC(=O)c2ccco2)c2ccccc12	x	x	-5	-4%	-3%	27%
CNC(=O)CSc1nc2cc(S(=O)(=O)Nc3ccccc3OC)ccc2o1	u	13µM*	-25	-14%	15%	4%
SMILES	VACV Venus inh	Vaccinia mCherry	HCMV inh	FBPA Giardia inh	HCV inh	FMDV antiviral
CCOC(=O)N1CCN(c2c(NC3CCN(Cc4ccccc4)CC3)c(=O)c2=O)CC1	-11%	1%	-64*	3%	-14%	-10%
CC1CN(C(=O)c2cc(S(=O)(=O)N3CCCC3)ccc2Cl)CC(C)O1 (stereo not drawn)	x	x	7	3%	5%	11%
CC1=CC(C)(C)Nc2ccc(C)cc21	-2%	i	-4	-29%	12%	0%
CCc1nc2c(cnn2-c2ccc(Cl)cc2)c(=O)n1-c1ccc(OC)cc1	-16%	-19%	-37	0%	11µM*	u
COCCn1c(=O)c(-c2ccc(F)cc2)nc2cnc(Oc3cccc(Cl)c3)nc21	x	x	x	-1%	x	20%
CCOc1ccc(/C=N/NC(=S)NC2CC3C=CC2C3)cc1 (stereo not drawn)	x	x	u	-7%	u	-26%
COc1cccc(N2CCN(CC(=O)NC3=Nc4ccccc4N=C(C)C3c3ccccc3)CC2)c1 (stereo not drawn)	-7%	u	1	-8%	u	-25%
COc1ccccc1C(=O)COC(=O)c1ccc(-n2cnnn2)cc1	-7%	-11%	-18	x	10µM*	22%
COc1cccc(N2CCN(CC(=O)Nc3nnc(-c4ccccc4)s3)CC2)c1	-26%	u	-21	-4%	6.3µM*	16µM*
COc1cccc(NC(=O)Cn2c(=O)n(CCc3ccccc3)c(=O)c3c4c(sc32)CN(C(C)=O)CC4)c1	-17%	i	-16	x	x	-5%
COc1cc(/C=N/NC(=S)NC2CC3C=CC2C3)cc(OC)c1OC (stereo not drawn)	-5%	-16%	-61*	-13%	u	u
O=C(CSc1ncnc2ccccc12)NCC(=O)c1ccccc1	-12%	-9%	-18	8%	-2%	-9%
Cn1c2ccccc2c(=O)c2c(=O)n(-c3ccccc3)c(C3CCCCC3)nc21	-13%	-12%	50	2%	13%	-39%
Cc1cc(C(=O)NC2CCCc3c2cnn3-c2ccc(C)c(C)c2)no1 (stereo not drawn)	x	x	-30	x	u	u
CCN(CC(=O)Nc1ccccc1C(F)(F)F)C(=O)c1cccc(N2C(=O)CCC2=O)c1	-8%	-10%	u	x	4%	14%
CCOc1ccccc1NC(=O)c1cc(-c2cc(OC)c(OC)c(OC)c2)nc2ccccc12	-10%	i	29	-3%	8.9µM*	-23%
N=c1ccn2c(n1)O[C@@H]1[C@H](O)[C@H](CO)O[C@@H]12	x	x	x	4%	x	x
CC(C)CNc1nc(N)c([N+](=O)[O-])c(N2CCCCCC2)n1	u	u	-99*	6%	u	-22%
Cc1nc2c(Cl)cc(Cl)cc2[nH]1	-19%	x	-65*	4%	u	7%
COC(=O)C(c1ccccc1)(c1cn(C)c2ccccc12)C(Nc1ccc(OC)cc1)c1ccccc1 (stereo not drawn)	x	x	-5	x	x	x
CC(C)(CCO)Nc1ncnc2onc(-c3ccc(F)cc3)c12	-19%	i	-64*	24%	2%	-23%
CC(C)c1ccc(NC(=O)CSc2nc(=O)n(Cc3ccccn3)c3c2CCC3)cc1	-12%[7.34 µM]	-16%[7.34 µM]	-102*	x	x	0%
